Measured values from PubChem BioAssay (NCI).
The panel holds about 79,000 compounds, 15% with a hit somewhere; the sample as a whole holds those more often. Cut-off read from the data, not from the text of the source: active = growth inhibition above about 70%; inactive = the rest.

Tests used:
[1] = NCI Yeast Anticancer Drug Screen. Data for the rad50 strain (AID 155);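 note: 0% = growth of vehicle-only cultures of the same strain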; conditions: S. cerevisiae rad50 strain growth inhibition; at 50.0 µM; hits give high values
Outline: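 A DNA repair-deficient yeast mutant serves as the test organism; compound-induced growth inhibition is calculated against vehicle-treated cells.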

[2] = NCI Yeast Anticancer Drug Screen. Data for the mec2-1 strain (AID 157); conditions: S. cerevisiae mec2-1 strain, at 50.0 µM, hits give high values
Outline: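 Each compound was tested on mec2-1 yeast, a strain altered in DNA damage repair or cell cycle control. Growth inhibition is reported relative to vehicle.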

[3] = NCI Yeast Anticancer Drug Screen. Data for the sgs1 mgt1 strain (AID 161);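 note: 0% = growth of cultures given vehicle only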; conditions: S. cerevisiae sgs1 mgt1 strain, at 50.0 µM, hits give high values
Outline: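 Inhibition of yeast growth, normalised to vehicle-treated controls, is reported for a strain bearing genetic alterations in DNA damage repair.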

[4] = NCI Yeast Anticancer Drug Screen. Data for the cln2 rad14 strain (AID 165);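 note: 0% = growth equal to vehicle treated cultures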; conditions: S. cerevisiae cln2 rad14 strain, at 50.0 µM, hits give high values
Outline: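 Test compounds were added to cln2 rad14 yeast cultures; inhibition of growth was then determined by comparison with vehicle treatment.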

[5] = NCI Yeast Anticancer Drug Screen. Data for the bub3 strain (AID 167); conditions: S. cerevisiae bub3 mutant strain, at 50.0 µM, hits give high values
Outline: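 Inhibition values come from growth of compound-treated mutant yeast normalised to vehicle-treated controls.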

[6] = NCI Yeast Anticancer Drug Screen. Data for the mlh1 rad18 strain (AID 175); conditions: S. cerevisiae mlh1 rad18 strain growth inhibition; at 50.0 µM; hits give high values
Outline: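 Inhibition values reflect reduced growth of mutant yeast versus vehicle-treated controls following compound exposure; the mutations affect DNA damage repair.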

Measured: growth inhibition

O=C1c2cc(Br)ccc2-c2ccc(Br)c3cccc1c23
inactive: [1] -10.6% | [2] -20.8% | [3] -6.1% | [4] 10.3% | [5] -1.05% | [6] -20.3%

Cn1c(=O)cc2n(C)c3ccccc3n2c1=O
inactive: [1] 33.1% | [2] 18.6% | [3] 1.2% | [4] -5.9% | [5] 6.2% | [6] 5.8%

O=P(O)(O)c1ccc(-c2ccc(P(=O)(O)O)cc2)cc1
inactive: [1] -4.7% | [2] 2.85% | [3] 12.8% | [4] -32.2% | [5] 2.3% | [6] -1.75%

CC(O)(C1CC1)C(C(=O)O)c1ccccc1 (stereo unspecified)
inactive: [1] -15.4% | [2] -6.85% | [3] 1.9% | [4] -26.7% | [5] 1.55% | [6] 10.6%

CN(C)c1c(F)c(F)c(N=Nc2ccccc2)c(F)c1F
inactive: [1] 0.75% | [2] -2.6% | [3] 1.15% | [4] -3.15% | [5] 16.8% | [6] -12.1%

CCCCCCCCC(=O)O (tested in a mixture with another compound)
inactive: [1] 2.3% | [2] 6.75% | [3] 9.95% | [4] 12.7% | [5] 2.85% | [6] 29.1%

Cc1ccc2cccc(C)c2n1
inactive: [1] -14.9% | [2] -26.6% | [3] -45.3% | [4] -6.7% | [5] -29.6% | [6] -23.5%

NC(CC1C=CC=CC1)C(=O)O (stereo unspecified)
inactive: [1] 0.6% | [2] 3.15% | [3] 8.35% | [4] -6% | [5] -4.05% | [6] -4.85%

c1ccc(Cc2ccc3ccccc3c2)cc1
inactive: [1] 35.3% | [2] 14.6% | [3] 11.8% | [4] -26.6% | [5] 12.2% | [6] 50.2%

CCCCCCCCCCCCCCCCCC(=O)NCCCNCCCNC(=O)CCCCCCCCCCCCCCCCC
inactive: [1] -10.9% | [2] -21.4% | [3] -12.2% | [4] 7.55% | [5] -17.5% | [6] -13.6%

CN(C)C(=O)c1ccc([N+](=O)[O-])cc1
inactive: [1] 21.1% | [2] 6.4% | [3] 11.8% | [4] 12.1% | [5] -4.75% | [6] -23.4%

CCC1(C)N=C(N)Nc2nc3cc(C)c(C)cc3n21 (stereo unspecified)
inactive: [1] 15.2% | [2] 17.7% | [3] 25.1% | [4] 7.05% | [5] 19.9% | [6] 21.4%

Cc1nc[nH]c(=O)c1N
inactive: [1] 0.55% | [2] -1.75% | [3] 9.2% | [4] 0.9% | [5] 7.75% | [6] -4.85%

O=C(O)c1[nH]c2c(=O)[nH]c(=O)[nH]c2c1Br
inactive: [1] 5.25% | [2] -2.8% | [3] -15.9% | [4] -4.35% | [5] 2.15% | [6] 15%

CCc1nnc(CC)n1N
inactive: [1] 46.2% | [2] -7.05% | [3] 41.8% | [4] -10.6% | [5] 16.4% | [6] 38.2%

O=C1C(=S)Nc2c(F)cccc21
inactive: [1] 21.6% | [2] 51.4% | [3] 24.2% | [4] 39.6% | [5] 29.6% | [6] 31.9%

CCCCOC(=O)c1cc(/C=C\c2ccccc2)on1
inactive: [1] -12.9% | [2] -2.45% | [3] 3.1% | [4] -69.6% | [5] 30.6% | [6] 9.25%

COc1ccc2c(c1)OC[C@@H]1c3cc(NC(=O)c4ccccc4)c(OC)cc3N(S(=O)(=O)c3ccccc3)[C@H]21
inactive: [1] -22.8% | [2] -6.4% | [3] -18.1% | [4] -3.3% | [5] 2.25% | [6] -2.25%

CC(C)([NH-])C[NH-].[Cl][Pt+2][Cl]
inactive: [1] -17.1% | [2] -18.8% | [3] -24.5% | [4] -23.4% | [5] -3.8% | [6] 5.1%

COC1OC(COC(c2ccccc2)(c2ccccc2)c2ccccc2)C2OC12 (stereo unspecified)
inactive: [1] 44.1% | [2] 5.15% | [3] 22.6% | [4] 11% | [5] 1.3% | [6] 19.7%

CC(=O)NC(C)c1ccc(N=NN2CCCC2)cc1 (stereo unspecified)
inactive: [1] 19.6% | [2] -6% | [3] 20% | [4] 19.9% | [5] 25.3% | [6] -30.5%

N#CCSCC(N)C(=O)O (stereo unspecified)
inactive: [1] -11.1% | [2] -15.2% | [3] -1.1% | [4] -6.75% | [5] -19.6% | [6] -4.8%

O=C(NC(=O)c1c(Cl)nc2sccn12)Nc1ccc(Cl)cc1
inactive: [1] -5.45% | [2] -14.1% | [3] -4.65% | [4] 0.85% | [5] -0.6% | [6] -23.9%

O=[N+]([O-])c1ccc(-c2cc3ccccn3c2)cc1
inactive: [1] -5.1% | [2] -46.2% | [3] -9.7% | [4] -11.8% | [5] 11.8% | [6] -18.1%

Cc1ccc(S(=O)(=O)NCc2cccc([N+](=O)[O-])c2)cc1
inactive: [1] 6.25% | [2] -15.8% | [3] -13.6% | [4] 19% | [5] 18.2% | [6] 14.8%

Cc1ccc(CCC=O)cc1
inactive: [1] 30.6% | [2] -4.1% | [3] 17.4% | [4] -37.9% | [5] -8.5% | [6] 29.4%

O=C(/C=C/c1ccc(O)cc1)NCCc1c[nH]c2ccc(O)cc12
inactive: [1] 0.75% | [2] -10% | [3] 10% | [4] 8.35% | [5] -3.7% | [6] 7.75%

O=C(O)C(CO)N=Cc1nc(-c2ccccc2)oc1O (stereo unspecified)
inactive: [1] 0.2% | [2] 6.05% | [3] 12.4% | [4] 9.25% | [5] -6.25% | [6] -11.8%

O=c1[nH]c(Nc2cccc(Br)c2)nc2nc[nH]c12
inactive: [1] -53.2% | [2] -8.65% | [3] -23.9% | [4] -45.4% | [5] -5.9% | [6] -37.5%

C=CCNC(=O)NCCCCC(NC(C)=O)C(=O)NCc1ccccc1 (stereo unspecified)
inactive: [1] -25.4% | [2] -18.4% | [3] -13.6% | [4] 2.35% | [5] -16.8% | [6] -10%

CC1COC(c2ccc(Cl)cc2Cl)O1 (stereo unspecified)
inactive: [1] 8.35% | [2] -2.4% | [3] -1.1% | [4] 1.25% | [5] 2.75% | [6] -0.65%

C=CCc1ccc(OC(=O)Nc2ccc(S(=O)(=O)N(C)C)cc2)c(OC)c1
inactive: [1] 26.6% | [2] 2% | [3] 22.8% | [4] 14.6% | [5] 6.75% | [6] 19.2%

CCOC(=O)C(O)(NC(C)=O)C(F)(F)F (stereo unspecified)
inactive: [1] 27.9% | [2] -3.9% | [3] -0.8% | [4] 17.4% | [5] 0.2% | [6] -47.4%

COC(=O)C1C(=O)C2CCC1C(=O)C2C(=O)OC (stereo unspecified)
inactive: [1] 1.95% | [2] -2.8% | [3] 16.4% | [4] 4.1% | [5] 9.75% | [6] 22.7%

O=C1CCN2CCC(=O)c3c2c(cc2ccccc32)N1
inactive: [1] 6.25% | [2] -15.8% | [3] -4.45% | [4] 10.3% | [5] -12.7% | [6] -12.6%

O=[N+]([O-])c1cccc(Cc2nc3ccccc3nc2-c2ccccc2)c1
inactive: [1] 34.9% | [2] 18.2% | [3] 13.7% | [4] 4.1% | [5] 48.6% | [6] 37.7%

CCOC(=O)N1CC(C)N(C(=O)OCC)CC1C (stereo unspecified)
inactive: [1] -3.9% | [2] -7.1% | [3] 6.7% | [4] -15.8% | [5] 33.8% | [6] 8.5%

CS(=O)(=O)NCCBr
inactive: [1] -10.4% | [2] -3.5% | [3] 5.9% | [4] -22.4% | [5] -32% | [6] -10.9%

Nc1cccc(C(CC(=O)O)CC(=O)O)c1
inactive: [1] 14.8% | [2] 10.9% | [3] 13% | [4] 16.7% | [5] -1.5% | [6] 15.8%

CCN(CC)CCNc1ccc2ncn3c4ccccc4c(=O)c1c23
inactive: [1] 19.9% | [2] 8.85% | [3] -16.1% | [4] 33.1% | [5] 29.1% | [6] 42.9%

CC(=O)Nc1ccc(/C=N/NC(=O)/C=C/c2ccccc2)cc1
inactive: [1] -7.15% | [2] 3.25% | [3] 6.25% | [4] -5% | [5] -1% | [6] 2.15%
